GPR151 activ: activators of human GPR151, primary screen, cell-based, PathHunter beta-arrestin, luminescence. G-protein coupled receptor 151 (Homo sapiens), Q8TDV0. PathHunter beta-arrestin GPR151 cells. activation, % at 11.2 µM. 650,000 compounds, 1% hits; in the data active means activation above about 4.9%
Target sequence (Q8TDV0 whole entry, looked up): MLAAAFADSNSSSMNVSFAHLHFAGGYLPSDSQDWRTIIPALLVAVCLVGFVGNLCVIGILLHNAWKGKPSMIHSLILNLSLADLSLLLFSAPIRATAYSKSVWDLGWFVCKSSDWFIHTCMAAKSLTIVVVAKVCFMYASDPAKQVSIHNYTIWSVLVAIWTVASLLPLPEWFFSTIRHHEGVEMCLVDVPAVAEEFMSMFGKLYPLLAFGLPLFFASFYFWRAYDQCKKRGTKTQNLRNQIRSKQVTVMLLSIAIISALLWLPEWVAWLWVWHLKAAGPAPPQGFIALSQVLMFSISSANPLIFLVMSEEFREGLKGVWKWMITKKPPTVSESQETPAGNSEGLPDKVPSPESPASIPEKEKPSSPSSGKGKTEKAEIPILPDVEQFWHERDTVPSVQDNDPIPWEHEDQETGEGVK
TEAD-YAP block: TEAD-YAP interaction inhibition, primary screen, TEAD-YAP interaction inhibitor project, luminescence, HEK-TIYL cells; TEAD-Gal4/YAP UAS-luciferase luminescence; inhibition, % at 9.12 µM; 640,000 compounds, 1.4% hits; AID 1259422, 2018; in the data active means inhibition above about 32%
FBW7 act: FBW7 E3 ligase activators, primary screen, biochemical, AlphaScreen, human; F-box/WD repeat-containing protein 7 (Homo sapiens), Q969H0; AlphaScreen FBW7–phospho-cyclin E peptide binding, activator screen; normalized activity (activation), % at 26.1 µM; 650,000 compounds, 0.13% hits; AID 1259310, 2017; in the data active means normalized activity above about 1.9%;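 further: purified mutant Fbw7 with reduced substrate affinity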
MITF inh: MITF inhibitors, primary screen, biochemical, AlphaScreen, human | Microphthalmia-associated transcription factor (Homo sapiens), O75030 | AlphaScreen MITF homodimerization, bead proximity signal | inhibition, % at 2.6 µM | 650,000 compounds, 0.91% hits | AID 1259374, 2018; in the data active means inhibition above about 50%
GPR151 conf act: GPR151 activators, triplicate retest, confirmation, cell-based, PathHunter beta-arrestin, luminescence; shares compounds with GPR151 activ; activation, % at 11.2 µM; 6,700 tested, under 10 active; GPR151 PathHunter beta-arrestin cells, 90 min; % of EA-reagent control over plate median;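 active means mean percent activation across replicates above the confirmation screen cutoff of 4.91%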
GPR119 counter: GPR119 activators in beta-arrestin cells, counter-screen for GPR151 activator project, cell-based, PathHunter beta-arrestin, luminescence, triplicate; 6,700 compounds, 0.3% hits; shares compounds with GPR151 activ; AID 1508611, 2020; 90 min; 0 = compound-well median, 100 = enzyme-acceptor control; activation, % at 11.2 µM;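 active means mean percent activation in the counterscreen above 29.09%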;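 further: counterscreen on off-target GPR119 to flag nonselective hits from the GPR151 activator screen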
Of the large screens only hits and unclear results are named; the others gave an inactive call (follow-up assays come after a bar, where shown); ! = not confirmed by another sample. In the library only some 3.5% were active in any assay of this set; here they are far more common.

CC(=O)OC12CC3C(C1C(C)=NN2C(=O)C(=O)N1N=C(C)C2C4C(CC21OC(C)=O)C4(C)C)C3(C)C (configuration not stated)	GPR151 activ 7.8 | GPR151 conf act inactive | GPR119 counter inactive
CCOc1ccccc1N(CC(=O)Nc1ccccc1OC)S(C)(=O)=O	GPR151 activ 8.9 | GPR151 conf act inactive | GPR119 counter inactive
CC(C(=O)O)N1C(=O)/C(=C/C=C/c2ccccc2)SC1=S (configuration not stated)	GPR151 activ 7.4 | GPR151 conf act inactive | GPR119 counter inactive
O=C(NC1=NCCS1)c1sc2cc(F)ccc2c1Cl	GPR151 activ 7.4 (no result: TEAD-YAP block, FBW7 act, MITF inh) | GPR151 conf act inactive | GPR119 counter inactive
COC(=O)c1ccc(COC(=O)c2ccc(OCc3c(C)noc3C)c(OC)c2)cc1	none
O=C(O)CCc1nn2c3ccccc3n(CC(=O)O)c2nc1=O	GPR151 activ 21.3 | GPR151 conf act inactive | GPR119 counter inactive
O=C(NC1Cc2ccccc2C1)c1ccc(OC2CCN(C(=O)C3CC3)CC2)cc1	GPR151 activ 8.1 | GPR151 conf act inactive | GPR119 counter inactive
CC1CCCN(CCCNC(=O)c2ccc3c(c2)NC(=O)C(N2CCOCC2)S3)C1 (configuration not stated)	GPR151 activ 6.2 | GPR151 conf act inactive | GPR119 counter inactive
CCN(c1ccccc1)c1nnc(NC(=O)Nc2ccccc2C(=O)OC)s1	none
CCOc1ccc(CC(=O)N2CCC(n3cnc4cccnc43)CC2)cc1	none
COc1ccc(-c2cc(NCCc3ccc(O)cc3)ncn2)cn1	none
OCCNCCCOc1cccc(Cl)c1Cl	GPR151 activ 5.5!, TEAD-YAP block 69.9 | GPR151 conf act inactive | GPR119 counter inactive
CN1CC[C@H](Oc2ccnc(C(=O)Nc3ccc4[nH]ncc4c3)c2)C1	none
Cc1ccc(OCCCN2C(=O)NC(C)(C)C2=O)c(I)c1	none
Cc1ccc2oc(C(=O)NCc3ccco3)cc2n1	none
COc1cccc(NC(=O)c2cccn(OCc3ccccc3F)c2=O)c1	GPR151 activ 6.2 | GPR151 conf act inactive | GPR119 counter inactive
O=C(N/N=C\c1cc(Br)ccc1F)c1ccc(=O)[nH]n1	none
COc1cc(C2CC(O)=C3C(=O)CC(C)(C)C=C3C2(C#N)C#N)c([N+](=O)[O-])cc1OC (configuration not stated)	none
O=C(CCN1CCN(C2c3ccccc3-c3ccccc32)CC1)Nc1ccc(F)cc1	GPR151 activ 6.8 | GPR151 conf act inactive | GPR119 counter inactive
CSc1nc(N)nc(SCC(=O)c2ccccc2)c1C#N	none
CCOc1cc(CNn2nnnc2N)cc(Cl)c1OCC(=O)NC(C)(C)C	GPR151 activ 5.2 | GPR151 conf act inactive | GPR119 counter inactive
Cc1ccc(-c2nnc(SCC(=O)Nc3cccc(Cl)c3)o2)cc1	none
O=C1c2oc3ccccc3c(=O)c2C(c2ccccn2)N1Cc1ccco1 (configuration not stated)	none
COc1cccc(COC(=O)c2n[nH]c3ccccc23)c1	GPR151 activ 6.9 | GPR151 conf act inactive | GPR119 counter inactive
O=C(Nc1ccc2c(c1)CN(Cc1cnc(-c3ccccc3)s1)CC2)C1CCCO1 (configuration not stated)	GPR151 activ 5.2 | GPR151 conf act inactive | GPR119 counter inactive
CC(C)c1ccc(NC(=O)CN(c2ccc(Cl)cc2)S(C)(=O)=O)cc1	GPR151 activ 6.2 | GPR151 conf act inactive | GPR119 counter inactive
Cc1ccccc1CN1C(=O)CSc2ccc(C(=O)NCC3CCCO3)cc21 (configuration not stated)	none
Cn1cnnc1-c1ccc(Nc2nccc(-c3cccc(Nc4ccccc4)c3)n2)cc1	none
Cc1noc(C)c1-c1nc(NCCO)c2ncn(-c3ccsc3)c2n1	none
CCC1CCCCN1S(=O)(=O)c1ccc(C(=O)Nc2nccs2)cc1 (configuration not stated)	GPR151 activ 5.1 | GPR151 conf act inactive | GPR119 counter inactive
S=C(Nc1ccc2c(c1)OCO2)Nc1cnccn1	GPR151 activ 5.6 | GPR151 conf act inactive | GPR119 counter inactive
CCc1ccccc1N(C)C(=O)c1cc2cc(OC)ccc2oc1=O	GPR151 activ 5.9 | GPR151 conf act inactive | GPR119 counter inactive
CC(Cc1ccco1)NC(=O)c1cc(-c2ccco2)on1 (configuration not stated)	none
COc1cc(NC(=O)Nc2ccc(-c3nc4ccccc4o3)cc2)cc(OC)c1OC	GPR151 activ 5.6 | GPR151 conf act inactive | GPR119 counter inactive
COc1ccc(/C=C(\NC(=O)c2ccco2)C(N)=O)cc1	none
O=C(Nc1ccc(Br)cc1)c1ccc(N2C(=O)C3CCCCC3C2=O)cc1 (configuration not stated)	none
COc1ccc(-c2cccc(C(=O)NCCN(C(C)C)C(C)C)n2)cc1	GPR151 activ 8.8 | GPR151 conf act inactive | GPR119 counter inactive
Cc1cc(Cl)nc(NNC(=O)NC2CCCCC2)c1C#N	none
CN(C)S(=O)(=O)c1ccc(Cl)c(NC(=O)CN2CCNC(=O)C2)c1	GPR151 activ 5.2 | GPR151 conf act inactive | GPR119 counter inactive
CC(=O)Nc1cccc(NC(=O)c2ccc([N+](=O)[O-])cc2Cl)c1	none
O=C(Cc1cn(-c2ccc(Cl)nn2)c2ccccc12)NCCN1CCOCC1	GPR151 activ 7.8 | GPR151 conf act inactive | GPR119 counter inactive
Cc1ccc(C)c(OCC(=O)N/N=C\c2ccccc2F)c1	none
COCCCNc1nc2nonc2nc1N1CCN(C2CCCC2)CC1	GPR151 activ 5.7 | GPR151 conf act inactive | GPR119 counter inactive
Cc1ccc(NC(=O)CSc2cn(Cc3ccc(F)cc3)c3ccccc23)cc1	GPR151 activ 7.0 | GPR151 conf act inactive | GPR119 counter inactive
O=C(NCC1Cc2cccc(-c3ccncc3)c2O1)c1cccc(Cn2cccn2)c1 (configuration not stated)	GPR151 activ 9.0 | GPR151 conf act inactive | GPR119 counter inactive
CC(Sc1nncs1)C(=O)NC(C)c1ccccc1 (configuration not stated)	GPR151 activ 5.2 | GPR151 conf act inactive | GPR119 counter inactive
COc1ccc(CNC(=O)CSc2nnc(NC(=O)c3ccccc3Cl)s2)cc1	GPR151 activ 6.3 | GPR151 conf act inactive | GPR119 counter inactive
